# Bioassay records: PubChem BioAssay, National Center for Advancing Translational Sciences (NCATS)
# HTT cytoprotect: cytoprotection in Huntington HTT-Q103 PC12 cell model; PC12 HTT-Q103 induced, cytoprotection, ATP luminescence, 40 h; Potency, µM (top dose mostly 56.4 µM), inactives show cytoprotection (ATP increase), usual class: activators; 0.14% of 230,000 active; also: potency is read from the fitted curve at half-maximal effect; % of control where 0% means no effect; nearly all actives have a fitted effect of over 45% in size
#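 Quantitative HTS on tebufenozide-induced (100 nM) PC12 cells expressing HTTQ103 exon 1–GFP; compounds tested as a concentration series; survival measured via cellular ATP.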
# HttQ103 aggreg: inhibitors of mutant huntingtin aggregate formation in PC12 cells; Potency, µM (series often up to 46.1 µM), for the others: at the highest dose activity change, negative = inhibition, usual class: inhibitors; AID 1688; PC12 HttQ103-GFP aggregates, Acumen cytometry, 40 h; 1.1% of 220,000 active; also: potency is read from the fitted curve at half-maximal effect; % is scaled to controls: 0 for no effect and ±100 for the full control effect; nearly all actives have a fitted effect of over 60% in size
#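 Huntingtin Q103 exon 1–GFP aggregates in induced PC12 cells (100 nM tebufenozide) were quantified by cytometry from lysates, with compounds dosed in titration.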
# HPGD block: inhibitors of human 15-hydroxyprostaglandin dehydrogenase (HPGD). Potency, µM, inactives show at the highest dose activity change, negative = inhibition, actives largely listed as inhibitors. purified HPGD, NADH fluorescence kinetic, PGE2 substrate. 4.3% of 150,000 active; active = well fitted inhibition curve with a large enough effect, not every such curve was filed as active; inconclusive = small, poorly fitted or top-dose-only effect, or another doubt; inactive = no such curve, though single readings can be large or run the other way; also: potency is read from the fitted curve at half-maximal effect; % is scaled to controls: 0 for no effect and ±100 for the full control effect
# Target sequence (P15428 whole entry, looked up): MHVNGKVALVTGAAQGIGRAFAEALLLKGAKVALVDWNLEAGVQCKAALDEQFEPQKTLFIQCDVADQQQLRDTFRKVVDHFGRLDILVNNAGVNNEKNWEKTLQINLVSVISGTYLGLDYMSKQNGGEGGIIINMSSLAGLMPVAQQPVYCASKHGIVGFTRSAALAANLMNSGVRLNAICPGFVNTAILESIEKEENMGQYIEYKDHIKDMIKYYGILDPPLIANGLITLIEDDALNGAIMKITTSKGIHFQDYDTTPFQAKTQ
#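 NADH formation kinetics: reaction with 30 uM PGE2 and 1 mM NAD+ (final), 20 nM enzyme, Tris-HCl pH 8 with Tween 20, after 15 min compound preincubation at room temperature. Fluorescence change, last versus first of five reads.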
# KDM4E inh: JMJD2E (human) inhibition; B2RXH2; AID 2147; Potency, µM (top dose mostly 57.1 µM), inactives show top-dose activity change, negative = inhibition, actives largely listed as inhibitors; 1.6% of 230,000 active; JMJD2E catalytic domain, FDH-coupled NADH fluorescence (FDH is formaldehyde dehydrogenase);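 also: potency is read from the fitted curve at half-maximal effect; 0% = wells with enzyme and -100% = buffer wells without enzyme; nearly all actives have a fitted effect of over 50% in size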
# ALDH1A1 block: blocks purified human ALDH1A1 activity; P00352; Purified ALDH1A1, NADH fluorescence, propionaldehyde substrate; Potency, µM (highest dose often 75.3 µM), for inactives: top-dose activity, negative = inhibition, usual class: inhibitors; 7.3% of 220,000 active; active = well fitted inhibition curve with a large enough effect, not every such curve was filed as active; inconclusive = small, poorly fitted or top-dose-only effect, or another doubt; inactive = no such curve, though single readings can be large or run the other way;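 also: potency is read from the fitted curve at half-maximal effect; plate controls were no enzyme wells and a reference inhibitor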
# CBFb RUNX1 block: CBF-beta/RUNX1 interaction disruption; 230,000 tested, under 10 active; AlphaScreen CBFb-His/RUNX1-biotin binding, biochemical; AID 1477; Potency, µM (top dose mostly 59.8 µM), inactives show at the top dose activity, negative = inhibition, hits mostly inhibitors; Q01196+Q13951; also: % of control where 0% means no effect
#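 CBFb-His/RUNX1-biotin, 30 nM each, preincubated 20 min RT; compound 15 min RT; Ni + streptavidin beads 50 ng each, 90 min RT; AlphaScreen read.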
# * = called active by the depositor; ? = inconclusive; nt = not tested or not shown; [ ] = remark or other dose. The list is not random: actives were taken first. Their share in the collection is about 9.8%. Unless noted, calls follow the shape of the dose curve; as a rule, active = well fitted curve in the direction sought with a large enough effect; inconclusive = small, poorly fitted or top-dose-only effect, or another doubt; inactive = no such curve, though single readings can be large; an effect the other way counts as inactive or inconclusive.
SMILES,HTT cytoprotect,HttQ103 aggreg,HPGD block,KDM4E inh,ALDH1A1 block,CBFb RUNX1 block
COc1ccc(CN2C(=O)C3C4C=CC(C4)C3C2=O)cc1 (stereo not drawn),-22%,3%,-2%,-5%,-1%,3%
CCN(CC)S(=O)(=O)c1ccc(OC)c(NC(=S)Nc2cccc(C)c2C)c1,8%[10 µM],10%,1%,-2%,25µM*,-4%
COc1ccc(C)cc1-n1nnnc1SCn1nnc2ccccc2c1=O,16%[10 µM],?,-15%,0%,18µM*,-2%
O=C(Nc1ccc(S(=O)(=O)Nc2ncccn2)cc1)c1ccc(N2CCCC2=O)cc1,4%[10 µM],-4%[9.22 µM],nt,?,nt,8%
Cc1nn(-c2ccccc2)c(C)c1C(=O)OCC(=O)NCc1ccco1,-21%[10 µM],7%,-17%,?,22µM*,-2%
Cc1nnc(SCC2=C(C(=O)O)N3C(=O)[C@@H](NC(=O)Cn4cnnn4)[C@@H]3SC2)s1,?,nt,-9%,-1%[25.5 µM],5%[20.9 µM],23%[21.7 µM]
COc1cccc(NC(=S)/C(=C(\[O-])c2ccc([N+](=O)[O-])cc2)[n+]2ccccc2)c1,-23%[10 µM],26%,nt,?,13µM*,-14%
O=S(=O)(NC1CCCC1)c1ccc(S(=O)(=O)N(Cc2cccs2)CC2CCCO2)cc1 (stereo not drawn),5%[10 µM],?,-16%,-2%,25µM*,13%
Cc1ccc(O)c(-c2cc(-c3ccccc3F)[nH]n2)c1,-51%,3%,4.5µM*,-3%,-3%,4%
O=C(O)CNCCc1ccccc1,0%[10 µM],nt,-5%,nt,13%[13.5 µM],nt
Cc1sc(NC(=O)CCC(=O)O)c(C(N)=O)c1-c1ccccc1,nt,5%,14µM*,-2%,13µM*,-14%
COC(=O)Nc1ccc(Cc2ccncc2)cc1,-33%,-15%,nt,-3%,15%,3%
O=C(/C=C/c1ccncc1)c1ccc(NC(=O)c2ccccc2F)cc1,nt,?,25µM*,-8%,?,-24%
CCc1c(C)[nH]n(-c2nc(-c3cccc([N+](=O)[O-])c3)cs2)c1=O,nt,13%,-17%,3%,14µM*,3%
N#Cc1ccc(NC(=O)CNc2cc(S(=O)(=O)N3CCOCC3)ccc2NCC2CCCO2)cc1 (stereo not drawn),-24%,9%,nt,-4%,18µM*,-5%
Nc1nnc(-c2ccc(F)cc2)s1,-3%,-2%,-17%,-8%,-9%,6%
CC(C)n1cc(CN2CCN(CCc3ccccc3)C(CCO)C2)cn1 (stereo not drawn),18%[10 µM],8%[9.22 µM],nt,-10%,-5%,0%
O=C(O)c1ccccc1-n1c2ccccc2c2ccccc21,-1%[10 µM],1%[9.22 µM],nt,-8%,?,3%
O=c1[nH]c2ccccc2n1CCCSCCCn1c(=O)[nH]c2ccccc21,-27%[0.074 µM],11µM*,?,10%,?,-5%
O=C(CSc1nc2ccccc2c(=O)n1-c1ccccc1)NCc1ccco1,-3%[10 µM],-10%,-25%,-3%,4.5µM*,?
CCn1cc(C(=O)OC)c(=O)c2ccc(C)nc21,-17%,-21%,nt,0%,0%,-10%
CCCN1C2CCCC1CC(NC(=S)Nc1cc(C)ccc1C)C2 (stereo not drawn),-10%[1.9 µM],-16%,-2%,6%,15%,9%
Cc1c(C(=O)NCc2cccnc2)oc2ccc(S(=O)(=O)N3CCCC(C)C3)cc12 (stereo not drawn),-13%,-28%,-13%,-4%,-15%,-2%
